Records with an inconclusive call do not appear. A call without a number means that no potency is given here. Calls of active or inactive are those of the source. Calls come from the whole dose curve; as a rule, active = well fitted activation curve with a large enough effect; inconclusive = small, poorly fitted or top-dose-only effect; inactive = flat fitted curve, though single readings scatter.
Potency is the fitted concentration of half-maximal effect.

A short description of this assay: Primary redox qHTS assay for identification of artifact compounds. (AID 1845223). The conditions noted are these: Amplex Red/HRP redox cycling with DTT, fluorescence; series mostly up to 53.8 µM. From the text: PI: Alexander Tropsha Ph.D.
UNC Eshelman School of Pharmacy
University of North Carolina, Chapel Hill, North Carolina
Hits from high-throughput screening (HTS) of chemical libraries are often false positives due to their interference with the assay detection technology. In response to this problem, we generated the largest publicly available library of chemical liabilities and developed a free webtool to predict HTS artifacts, both of which are described herein. More specifically, we generated, curated, and integrated HTS datasets for thiol reactivity, redox activity, and luciferase (firefly and nano) activity. Using these curated datasets, we developed and validated several Quantitative Structure-Interference Relationship (QSIR) models to predict nuisance behavior. […] These models were employed for virtual profiling of the National Center for Advancing Translational Science's (NCATS) in-house library, and 256 compounds for each assay were selected for the experimental validation of nuisance behavior. The BA for these external predictions ranged from 58 to 78% for compounds within the applicability domains of the models. […] The models developed in this study, along with aggregation models previously developed by our group (SCAM Detective) were implemented in "Liability Predictor," an online tool which may be used as part of chemical library design or for triaging HTS hits. Both the models and the curated datasets are publicly available at https://liability.mml.unc.edu/.
SEQUENCE No. (e.g., 1, 2, 3, etc.); […] (e.g., Cells, Incubation, Reagent, etc.); VALUE; DESCRIPTION.
1; Reagent; 3 uL; Amplex Red and HRP mixture.
2; Compounds and control; 16 nL; Kalypsis pin tool (Wako USA) equipped with a 1536-well pin head. […]
6; Detection; Fluorescence, ViewLux microplate reader, 525 nm excitation, 598 nm emission.
NOTES (numbers refer to Sequence numbers above)
1. 3 uL of a mixture containing Amplex Red (25 uM final concentration) and horseradish peroxidase (HRP; 250 mU/mL final concentration) in assay buffer (HBSS) was dispensed into all wells of a 1536-well assay plate (solid-bottom black plate; Greiner Bio One, Monroe, NC).
2. A Wako Pin-tool (Wako Automation, Richmond, VA) was used to transfer 16 nL of compounds (consisting of 7-plates in qHTS format, final concentration range 18.3 nM to 114 uM) or control DA3003 (final concentration range 1.22 nM to 40 uM).
3. 15 min. incubation at room temperature protected from light.
4. 1 uL of DTT (prepared fresh; final concentration 250 uM) was dispensed for a final assay volume of 4 uL.
5. Plates were centrifuged (121xg, 15 seconds) and incubated for 30 minutes at room temperature protected from light.
6. Samples were read for fluorescence (Ex/Em = 525(20)/598(25) nm) on a ViewLux CCD imager (PerkinElmer). Data were normalized to DMSO (0% activity) and DA3003 (10 uM final concentration; 100% activity) and the resulting percent inhibition data were fitted to a 4-parameter Hill equation using NCATS in-house software.
Background: In qHTS, concentration-response curves come from the screen itself.
Take `OC1CCC(Nc2nc(-c3ccccc3)nc3[nH]ccc23)CC1` (stereo not given): the Potency result was “inactive”.

Consider `CCOC(=O)N1c2ccc(C(F)(F)F)cc2C(N(Cc2cc(C(F)(F)F)cc(C(F)(F)F)c2)C(=O)OC)CC1CC` (stereo not given), for which the Potency entry was “inactive”.

In the case of `N#CC(CCCN1CCN(/N=C/c2cccnc2)CC1)(c1ccccc1)c1ccccc1`, the Potency result is “inactive”. Then `CCCNCCc1ccc(NS(=O)(=O)c2ccc(OC(F)(F)F)cc2)cc1`, with “inactive”.

On to `CNc1nc(NCc2ccc(NS(C)(=O)=O)cc2Cl)cc(-c2ccccn2)n1`, for which the Potency result was “inactive”. In the case of `CC(=O)NC(C)c1cnc(-c2cnc(Oc3ccc(OC(C)C)cc3)s2)s1` (stereo not given) it was “inactive”; in that of `Cc1cc(OCCCS(C)(=O)=O)cc(C)c1-c1cccc(COc2ccc(C3=CC(=O)NS3=O)cc2)c1` (stereo not given), “inactive”; in that of `O=c1[nH]c2cccc(N3CCN(Cc4ccc(-c5ccccc5)cc4)CC3)c2o1`, “inactive”.

For the molecule `COc1cc(-c2nc(N[C@H](CO)Cc3ccccc3)ccc2C(=O)NCCOc2ccccc2)cc(OC)c1OC`, the Potency result is “inactive”. Take `CCC(C)CC(=O)OC1C(=O)C(CO)=CC(O)C1C(C)C` (stereo not given): the Potency result was “inactive”. In the case of `COc1ccccc1N1CCN(c2ncnc3n[nH]c(Br)c23)CC1` it was “inactive”; in that of `N#Cc1cccc(C(=O)Nc2cc(-c3ccccc3)nn2-c2ccccc2)c1`, “inactive”. In the case of `CN(C)CCCn1cc(C2=C(c3c[nH]c4ccccc34)C(=O)NC2=O)c2ccccc21` it was “inactive”. In the case of `O=C(NCc1cccs1)c1cc2nc(-c3ccco3)cc(C(F)(F)Cl)n2n1` it was “inactive”; in that of `CCC(CC)C(=O)OC12C(OC(=O)C(C)C)C(C)C3(O)C(C=C(CO)CC4(O)C(=O)C(C)=CC43)C1C2(C)C` (stereo not given), “inactive”. Take `COc1cc(NC(=O)c2cccc(-n3cc(NC(=O)Nc4cccc(C)c4)cn3)c2)cc(OC)c1OC`: the Potency result was “inactive”. Then `CCCCc1c(-c2ccc(OC)cc2)[nH]c2nccnc12`, with “inactive”; and `COC1=CC(=O)C=C(C)C12Oc1c(Cl)c(OC)cc(OC)c1C2=O` (stereo not given), with “inactive”; and `C=C1CC2OC(=O)C(=C)C2C(OC(=O)/C(C)=C\C)CC2(C)OC1=CC2=O` (stereo not given), with “inactive”. In the case of `C=C1CC[C@@H]2[C@](C)(CO)[C@H](O)CC[C@@]2(C)[C@@H]1C/C=C1/C(=O)OCC1OC(=O)/C(=C/CO)C(O)C[C@@H]1C(=C)CC[C@@H]2[C@](C)(CO)[C@H](O)CC[C@]21C` (stereo not given in full) it was “inactive”. `Cn1nc(C(C)(C)C)cc1C(=O)N[C@@H](Cc1cccc(Cl)c1)C(=O)NCC#N`: the Potency result is “inactive”. For the molecule `Cc1cc(N2CCOCC2)ccc1Nc1nc(NC2CCCCC2)c2[nH]cnc2n1`, the Potency result was “inactive”. In the case of `C[C@H](CN(C)C)Oc1nc(Nc2cc3cccc(Cl)c3cn2)cnc1C#N`, the Potency entry is “inactive”. In the case of `Cc1cn(CCN2CCN(c3ccccc3-c3cc(C#N)cc(C(=O)NCCCN4CCCC4)c3)CC2)c2ccccc12` it was “inactive”; in that of `CCO[C@H]1CN(C2CCC(O)(c3ccc4c(c3)OCO4)CC2)C[C@@H]1NC(=O)CNC(=O)c1cccc(C(F)(F)F)c1` (stereo not given in full), “inactive”; in that of `O=C(Nc1ccc(CN2CCOCC2)cc1)c1ccc(-c2cccc(Cl)c2)o1`, “inactive”. In the case of `C=C1CC2OC(=O)C(COC)C2C(OC(=O)/C(C)=C\C)CC2(C)OC1=CC2=O` (stereo not given) it was “inactive”; in that of `C=CCC1=C[C@]2(OC)[C@H](C)[C@@H](c3ccc4c(c3)OCO4)O[C@]2(OC)CC1=O`, “inactive”; in that of `Cc1ccc(-c2ncccn2)c(C(=O)N2C[C@H](COc3ccc(F)cn3)CC[C@H]2C)c1`, “inactive”.

On to `CC(C)(O)c1ccc2c(c1)ncn2-c1cccc(-c2ccccc2C#N)c1`, for which the Potency entry was “inactive”.

Regarding `Cc1cc(-c2cnc(N)c3c(-c4ccc5scnc5c4)csc23)n(C)n1`, the Potency entry is “inactive”. In the case of `O=C(NCCO)c1cccc(-c2cc(Nc3ccc(OC(F)(F)F)cc3)ncn2)c1` it was “inactive”. In the case of `O=C(NCCN1CCC(n2c(=O)[nH]c3ccccc32)CC1)c1cc2cc(F)ccc2[nH]1` it was “inactive”; in that of `CCNC(=O)N1CCCN(c2ccc(C(=O)NCCc3ccc(Cl)cc3Cl)cc2NC(=O)c2cccc(Cl)c2)CC1`, “inactive”. On to `Cn1nc(-c2ccc(C(F)(F)F)cc2)nc2c(=O)n(C)c(=O)nc1-2`, for which the Potency is 150 nM (active). With `COc1ccc2c(c1O[C@H]1CCNC1)CCC2`, the Potency entry is “inactive”. In the case of `CCCCOC(=O)NS(=O)(=O)c1sc(CC(C)C)cc1-c1ccc(Cn2ccnc2)cc1` it was “inactive”; in that of `CCC(C)C(=O)Oc1cc(C)ccc1C1(COC(=O)C(C)C)CO1` (stereo not given), “inactive”; in that of `O=C(Nc1ccccc1)N1CCC(Cc2cnc3ccccc3c2)CC1`, “inactive”. Then `COc1ccc2[nH]c(=O)c3c(c2c1)OC(C)(C)C=C3`, with “inactive”.

For the origin of these results see PubChem BioAssay (NCATS).
